The source made the active and inactive calls.

We go through four molecules from PubChem BioAssay.

Assay [1] can be described thus: optical density shifts of acrAB sulA E. coli – strain DRC41, OD650, 48 h, E. coli filamentation inducer project, primary screen (AID 1152).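 Note: E. coli MC1000 strain DRC41 lacking acrAB efflux pump and sulA.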 The settings on record: higher = more signal, called active from +8 up or from −8 down.
The nature of assay [2]: probe aLefty1 binding on compound microarray – biochemical, small-molecule microarray, 635/667 nm fluorescence, primary screen (AID 1153).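 Note: score merges spot fluorescence with signal-to-noise ratio from the scanned slide images.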 The settings on record: higher = more signal.
Assay [3] is described as follows: plasmodial surface anion channel blockers, osmotic lysis – cell-based, P. falciparum Indochina, OD700, 1 h, primary screen (AID 1154). The following applies: P. falciparum Indochina infected RBC osmotic lysis, higher = more signal, called active from +8 up or from −8 down.
Assay [4] can be described thus: plasmodial surface anion channel blockers, osmotic lysis – cell-based, P. falciparum Indochina, OD700, 2 h, primary screen (AID 1155).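 Note: lysis reports solute entry through the parasite surface anion channel PSAC.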 The following applies: P. falciparum Indochina infected erythrocytes, higher = more signal, called active from +8 up or from −8 down.
Assay [5] in a line: changes in parasitized red cell lysis, either direction – P. falciparum Indochina, OD700, 3 h, PSAC antagonist project, primary screen (AID 1156). The following applies: P. falciparum-infected erythrocytes, osmotic lysis, higher = more signal, called active from +8 up or from −8 down.
The nature of assay [6]: plasmodial surface anion channel blockers, osmotic lysis – cell-based, P. falciparum Indochina, OD700, 18 h, primary screen (AID 1157). The settings on record: P. falciparum Indochina infected erythrocytes, osmotic lysis OD700, 18 h; higher = more signal, called active from +8 up or from −8 down.
Assay [7] can be described thus: S6 kinase pathway phospho-S6 level changes – cell-based, A549, cytoblot, luminescence, serum-stimulated, primary screen (AID 1158).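 Note: serum-stimulated A549 lung adenocarcinoma cells; signal is phosphorylated S6 detected by cytoblot immunostaining with HRP secondary.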 The settings on record: 5 h, higher = more signal.
Assay [8] concerns the target NADPH oxidase 2 (Homo sapiens) (UniProt P04839). Nature of the assay: compounds shifting NOX2 Amplex Red fluorescence – cell-based, HEK293-NOX2, PMA-stimulated, NOX inhibitor project, primary screen (AID 1159). Note: test concentration not given here. The following applies: 45 min, higher = more signal, called active from +8 up or from −8 down.
The target in assay [9] is NADPH oxidase 4 (Homo sapiens) (UniProt Q9NPH5). Nature of the assay: compounds shifting NOX4 Amplex Red fluorescence – cell-based, HEK293-NOX4, tetracycline-induced, NOX inhibitor project, primary screen (AID 1160). The following applies: HEK293-NOX4, Amplex Red H2O2 fluorescence, 45 min; higher = more signal, called active from +8 up or from −8 down.
Chain of NADPH oxidase 4 (Homo sapiens) (Q9NPH5 whole entry, looked up): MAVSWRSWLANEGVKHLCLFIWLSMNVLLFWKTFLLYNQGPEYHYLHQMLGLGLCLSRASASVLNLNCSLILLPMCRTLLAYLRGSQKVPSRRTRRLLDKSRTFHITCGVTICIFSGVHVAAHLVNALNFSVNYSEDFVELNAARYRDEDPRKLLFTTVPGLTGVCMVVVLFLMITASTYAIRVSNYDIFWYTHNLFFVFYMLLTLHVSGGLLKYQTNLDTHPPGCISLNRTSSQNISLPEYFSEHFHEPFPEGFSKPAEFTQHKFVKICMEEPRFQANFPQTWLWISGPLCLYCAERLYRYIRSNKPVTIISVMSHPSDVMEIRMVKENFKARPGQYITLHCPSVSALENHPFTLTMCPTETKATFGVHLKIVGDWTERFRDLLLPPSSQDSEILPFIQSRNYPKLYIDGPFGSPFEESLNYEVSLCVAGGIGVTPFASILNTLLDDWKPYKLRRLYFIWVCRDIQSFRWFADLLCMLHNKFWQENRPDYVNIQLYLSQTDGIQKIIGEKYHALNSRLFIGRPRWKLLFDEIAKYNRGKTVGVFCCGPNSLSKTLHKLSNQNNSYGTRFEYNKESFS
Assay [10] concerns the target NADPH oxidase 5 (Homo sapiens) (UniProt Q96PH1). Put plainly: compounds shifting NOX5 Amplex Red fluorescence – cell-based, HEK293-NOX5, NOX inhibitor project, primary screen (AID 1161). The settings on record: HEK293-NOX5, ionomycin, 45 min, higher = more signal.
Assay [11] is described as follows: compound effects on lung adenocarcinoma cell viability – A549, calcein-AM fluorescence, 48 h, basal, profiling panel (AID 1162). Note: test concentration not given here. The following applies: higher = more signal.
Assay [12] can be described thus: compound effects on differentiated 3T3-L1 adipocyte viability – cell-based, 3T3-L1 adipocytes, calcein-AM fluorescence, 48 h, basal, profiling panel (AID 1163). Note: test concentration not given here. The settings on record: 3T3-L1 adipocytes viability, higher = more signal.
Assay [13] in a line: compound effects on hepatocellular carcinoma cell viability – HepG2, calcein-AM fluorescence, 48 h, basal, profiling panel (AID 1164). Note: test concentration not given here. The settings on record: higher = more signal.
The nature of assay [14]: compound effects on multiple myeloma cell viability – MM1S, calcein-AM fluorescence, 48 h, basal, profiling panel (AID 1165).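 Note: viability of MM1S multiple myeloma cells under basal unstimulated conditions; test concentration not given here.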 The settings on record: higher = more signal.
Assay [15] in a line: calcein-AM signal in unstimulated myeloma cells – cell-based, calcein-AM fluorescence, 48 h, PK04 Diversity Set, profiling panel (AID 1166).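 Note: cells grown under basal conditions without added stimulus; test concentration not given here.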 The following applies: RPMI8226 myeloma viability, higher = more signal.
Assay [16] in a line: JC-1 mitochondrial signal, unstimulated HepG2 cells – cell-based, JC-1 fluorescence, 24 h, 100 nL compound, profiling panel (AID 1167). Note: test concentration not given here. The settings on record: HepG2 mitochondrial potential, higher = more signal.
A short description of assay [17]: JC-1 mitochondrial signal, unstimulated adipocytes – cell-based, JC-1 fluorescence, 3T3-L1 adipocytes, 24 h, 100 nL compound, profiling panel (AID 1168). Note: test concentration not given here. The following applies: JC-1 mitochondrial fluorescence, higher = more signal, called active from +8 up or from −8 down.
Assay [18] is described as follows: JC-1 mitochondrial signal, unstimulated myeloma cells – cell-based, JC-1 fluorescence, RPMI8226, 24 h, 100 nL compound, profiling panel (AID 1169). Note: test concentration not given here. The settings on record: JC-1 mitochondrial potential fluorescence, higher = more signal.
A short description of assay [19]: JC-1 mitochondrial signal, unstimulated MM1S myeloma – cell-based, JC-1 fluorescence, 24 h, 100 nL compound, profiling panel (AID 1170). Note: test concentration not given here. The settings on record: MM1S mitochondrial potential, higher = more signal.
The nature of assay [20]: resazurin metabolic signal in A549 cells – cell-based, resazurin fluorescence, 24 h, PK04 Diversity Set, profiling panel (AID 1171). Note: test concentration not given here. The settings on record: A549 viability, higher = more signal, called active from +8 up or from −8 down. On the technique in general: Alamar Blue is a resazurin reagent that responds to reducing activity.

Chain of NADPH oxidase 5 (Homo sapiens) (Q96PH1 whole entry, looked up): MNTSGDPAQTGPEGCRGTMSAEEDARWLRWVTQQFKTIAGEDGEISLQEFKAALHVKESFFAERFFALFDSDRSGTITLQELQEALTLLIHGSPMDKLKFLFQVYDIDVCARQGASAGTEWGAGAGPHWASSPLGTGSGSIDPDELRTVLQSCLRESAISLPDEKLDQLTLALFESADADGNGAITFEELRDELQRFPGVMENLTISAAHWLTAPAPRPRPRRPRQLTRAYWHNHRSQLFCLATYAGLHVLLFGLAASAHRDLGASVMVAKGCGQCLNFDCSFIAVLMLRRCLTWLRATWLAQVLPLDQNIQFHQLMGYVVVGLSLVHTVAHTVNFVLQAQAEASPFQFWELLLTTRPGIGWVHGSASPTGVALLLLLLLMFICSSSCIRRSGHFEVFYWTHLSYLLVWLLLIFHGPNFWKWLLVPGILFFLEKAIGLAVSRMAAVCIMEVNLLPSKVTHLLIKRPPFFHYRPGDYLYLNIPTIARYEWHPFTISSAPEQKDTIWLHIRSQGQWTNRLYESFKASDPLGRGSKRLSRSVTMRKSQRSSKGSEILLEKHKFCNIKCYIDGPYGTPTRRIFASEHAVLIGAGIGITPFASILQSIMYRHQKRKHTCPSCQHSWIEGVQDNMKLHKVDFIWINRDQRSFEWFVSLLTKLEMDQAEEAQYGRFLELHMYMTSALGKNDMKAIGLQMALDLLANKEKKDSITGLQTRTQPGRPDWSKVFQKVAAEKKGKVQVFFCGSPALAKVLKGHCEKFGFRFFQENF
Chain of NADPH oxidase 2 (Homo sapiens) (P04839 whole entry, looked up): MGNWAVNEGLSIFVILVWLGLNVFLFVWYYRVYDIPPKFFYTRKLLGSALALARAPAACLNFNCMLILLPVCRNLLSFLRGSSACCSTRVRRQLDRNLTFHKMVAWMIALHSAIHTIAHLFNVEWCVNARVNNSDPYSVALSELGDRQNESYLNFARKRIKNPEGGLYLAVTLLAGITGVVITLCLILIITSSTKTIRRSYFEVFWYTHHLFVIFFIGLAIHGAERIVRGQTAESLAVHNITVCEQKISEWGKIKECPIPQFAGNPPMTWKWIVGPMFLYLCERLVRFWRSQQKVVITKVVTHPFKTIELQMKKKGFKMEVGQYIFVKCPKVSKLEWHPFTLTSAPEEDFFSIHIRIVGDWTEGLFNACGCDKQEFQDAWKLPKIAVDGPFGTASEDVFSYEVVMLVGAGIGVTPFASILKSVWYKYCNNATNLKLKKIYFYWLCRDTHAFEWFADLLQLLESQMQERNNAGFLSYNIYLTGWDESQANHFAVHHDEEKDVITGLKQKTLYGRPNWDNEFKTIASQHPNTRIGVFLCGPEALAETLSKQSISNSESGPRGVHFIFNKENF

`CC(C)(C)OC(=O)CC[C@@]1(C(=O)O)N=C(c2ccc(OCCCO)cc2)O[C@@H]1c1ccccc1CN=[N+]=[N-]`: the z-score in assay [1] is 0.648 (inactive); in [3], 24.5 (active); in [4], 10 (active); in assay [5] it was -0.0836 (inactive); in [6], 1.53 (inactive); in assay [7] it was 0.0274. Moreover, the z-score in [8] is 0.716 (inactive); in [9] it was 0.691 (inactive); in [10] it was 1.53; in assay [11] it was 0.824; in assay [12] it was -0.0107; in assay [13], 0.0885. For the same molecule, the z-score was 0.131 in assay [14]; 0.813 in assay [15]; -0.0553 in assay [16]; -0.913 (inactive) in [17]; -0.411 in assay [18]; -0.579 in assay [19]. Further, the z-score in [20] is 10.4 (active). In addition, in assay [2], the composite z-score stood at 0.479.
As for `CC(C)CN1C(=O)[C@@]2(Cc3ccccc31)c1ccccc1C(=O)N(Cc1ccccc1C(F)(F)F)[C@H]2c1ccc(CO)cc1`, the z-score in assay [1] was 1.14 (inactive); in assay [3], 0.21 (inactive); in [4] it was -0.419 (inactive); in [5], -0.495 (inactive); in [6], -0.48 (inactive); in assay [7], 2.04. Further, the z-score is 0.0489 (inactive) in [8]; 0.771 (inactive) in assay [9]; 1.34 in assay [10]; 1.23 in assay [11]; 1.06 in assay [12]; 0.493 in assay [13]. Moreover, the z-score in assay [14] is 0.939; in assay [15] it was 1.2; in [16] it was 0.786; in assay [17] it was -1.55 (inactive); in [18], 0.01; in [19] it was -0.534. Moreover, in assay [20], the z-score was -0.236 (inactive). In assay [2], this molecule had a composite z-score of -0.345.
For `COC(=O)C(CC#Cc1ccc2c(c1)[C@]1(C(=O)N2)[C@H](C(=O)O)[C@H]2C(=O)O[C@H](c3ccccc3)[C@H](c3ccccc3)N2[C@@H]1c1ccccc1OCCO)C(=O)OC`, the z-score in assay [1] was -1.21 (inactive); in [3], 4.19 (inactive); in [4] it was 0.487 (inactive); in assay [5], -5.95 (inactive); in [6] it was -0.008 (inactive); in [7], 0.029. Moreover, the z-score is 1.37 (inactive) in assay [8]; -1.33 (inactive) in assay [9]; 1.19 in assay [10]; -0.045 in [11]; -0.182 in assay [12]; -0.219 in assay [13]. The z-score in assay [14] is -3.26; in assay [15], -4.09; in [16], -2.93; in assay [17], -0.236 (inactive); in assay [18], -0.441; in [19], -1.98. The z-score in [20] is -0.327 (inactive). The molecule further showed a composite z-score in [2] of 0.658.
With `COc1ccc([Si](C)(C)[C@H]2[C@H](CCn3cc([C@H](O)c4ccccc4)nn3)O[C@@]3(C(=O)N(Cc4cccc(N5C(=O)c6cccc7cccc5c67)c4)c4ccccc43)[C@@H]2C)cc1`, the z-score in assay [1] is -0.749 (inactive); in assay [3], 1.23 (inactive); in assay [4], -0.38 (inactive); in [5] it was -0.58 (inactive); in [6] it was 0.376 (inactive); in assay [7] it was -0.0203. In addition, the z-score in assay [8] is 0.918 (inactive); in [9] it was 1.57 (inactive); in [10], 1.56; in [11], -0.252; in [12], 0.0344; in [13], -0.506. The z-score is -0.342 in [14]; -1.56 in assay [15]; -0.411 in [16]; -1.63 (inactive) in assay [17]; -0.00407 in assay [18]; -0.319 in assay [19]. The z-score in [20] was -0.884 (inactive). Moreover, the composite z-score in [2] was -0.0141.
